Reference: ChEMBL document CHEMBL1157539, “Thousands of chemical starting points for antimalarial lead identification” (Nature, 2010)

system: Plasmodium falciparum; test: GSK_TCMDC: Inhibition of Plasmodium falciparum Dd2 in whole red blood cells, using parasite LDH activity as an index of growth. Test compounds present at 2uM; format: functional

Row | Structure (SMILES) | Inhibition [%]
1 | O=S(=O)(Nc1ccc(CCN2CCC(N3CCCCC3)CC2)cc1)c1cccc2cccnc12 | 45
2 | COc1ccc2nccc([C@@H](O)CN3CCC(NCc4ccc5sc(=O)[nH]c5c4)CC3)c2c1.O=C(O)C(=O)O | 0
3 | COc1ccccc1-c1nc2nc(N)nc(N)c2nc1-c1ccccc1OC | 1
4 | CN1CCC[C@H]1COc1ccc(CN2CC[C@H](NC(=O)c3ccc(Cl)c(Cl)c3)C2)cc1Cl.O=C(O)C(F)(F)F | 44
5 | O=c1c2ccccc2[nH]c2cc(Cl)ccc12 | 86
6 | CNC(=N)c1ccc(NC(=O)c2ccc(C(=O)Nc3ccc(C(=N)NC)cc3)cc2)cc1.Cl | 91
7 | N=C(N)NN=CC(=O)Nc1cccc(C(F)(F)F)c1.O=S(=O)(O)O | 25
8 | CN(C)c1ccc(CN2CCCC(CNC(=O)c3ccc(-c4cccc(C(F)(F)F)c4)s3)C2)cc1.O=C(O)C(F)(F)F (stereo not given) | 37
9 | CN(/N=C/C=C/c1ccc(Cl)cc1)c1nc(NCCc2ccc(O)cc2)nc(N2CCNCC2)n1 | 69
10 | Cl.O=S(=O)(Nc1ccc2nccc(N3CCNCC3)c2c1)c1ccc(-c2ccccc2)cc1 | 0
11 | O=C(Nc1cccc(Cl)c1)N[C@H]1CCN(Cc2ccc(OCCCN3CCCCC3)cc2)C1 | 0
12 | Cc1ccc(NC(=O)c2cc(Br)cc(N3CCC(N(C)C)CC3)c2)cc1F.O=C(O)C(F)(F)F | 80
13 | COc1cc(N)c(Cl)cc1C(=O)NC1CCC(NCC2CCCCC2)CC1.Cl (stereo not given) | 85
14 | Cc1cc2c(cc1C(F)(F)F)N(C(=O)Nc1cnc(OCCN(C)C)c(C(F)(F)F)c1)CC2 | 25
15 | CCOc1ccc2ccccc2c1CNCCCCCCNCc1c(OCC)ccc2ccccc12.CS(=O)(=O)O | 89
16 | N=C(N)NC(=O)Nc1cc(F)c(Cl)c(Br)c1 | 50
17 | CC(O)C1CCCCN1C(=O)c1cccc(-c2ccc(-c3nc4ccccc4[nH]3)s2)c1 (stereo not given) | 23
18 | CC(C)CNC(=O)CN1C(=O)C(c2ccccc2)(c2ccccc2)N=C1N | 46
19 | Fc1ccc2[nH]c(-c3ccc(-c4ccc(CN5CCC(CCN6CCCCC6)CC5)cc4)s3)nc2c1.O=C(O)C(F)(F)F | 100
20 | FC(F)(F)c1ccc2[nH]c(-c3ccc(-c4ccc(CNCCN5CCNCC5)cc4)s3)nc2c1.O=C(O)C(F)(F)F | 79
21 | Cc1cc(Nc2ccc(C)c(Cl)c2)n2nc(C(F)(F)F)nc2n1 | 97
22 | CCC(C)(C)c1ccc2nc(N)nc(N)c2c1C | 82
23 | CC(C)CC1c2[nH]c3ccccc3c2CCN1C(=O)CCc1ccccc1 (stereo not given) | 82
24 | CCNc1cc(C(=O)N[C@@H](Cc2ccccc2)[C@H](O)CNCCc2ccccc2)cc(N2CCCC2=O)c1.O=C(O)C(F)(F)F | 46
25 | COc1ccc(-c2c3c(=O)n(C)c(=O)n(C)c3c3nnc4ccccc4n23)cc1 | 86
26 | Cc1cc2ccc(-c3cccc(CN)c3)cc2nc1N.Cl | 1
27 | CN1CCN(CCCN(Cc2ccc(-c3cccc(CNCc4ccc5c(c4)OCO5)c3)cc2)C(=O)NCCc2ccccc2)CC1.O=C(O)C(F)(F)F | 85
28 | Cc1cc(C(=O)Nc2ccc3c(ccn3C3CCCN(Cc4ccc(C(F)(F)F)cc4F)CC3)c2)no1 (stereo not given) | 95
29 | CCCc1ccc(Nc2nc(C)cc(N(CC)CCCN3CCCCC3)n2)cc1.O=C(O)C(F)(F)F | 95
30 | COc1cccc(CCNCCCCCCNCCc2ccc(Cl)cc2)c1.Cl | 3

system: HepG2; test: GSK_TCMDC: Percent inhibition of human HepG2 cell line. Test compounds present at 10uM.; format: functional

Row | Structure (SMILES) | Inhibition [%]
31 | C=CCN1C(=O)C(=Cc2cc(Br)ccc2O)SC1=Nc1ccccc1 | 0
32 | Cl.N#Cc1cccc(-c2ccc(C(=O)Nc3ccc4c(c3)CCN(C3CCC3)CC4)cn2)c1 | 26
33 | COc1ccc2[nH]c(C)cc(=NN=Cc3cc(C)ccc3O)c2c1 | 78
34 | O=C(Nc1ccccc1)N(Cc1ccccc1-c1cccc(CNC2CCCC2)c1)C1CCN(Cc2ccccc2)CC1.O=C(O)C(F)(F)F | 36
35 | COc1ccc2nc(-c3cc(-c4ccc(NC(=O)C(C)C)cc4)cnc3N)[nH]c2c1 | 43
36 | COc1ccc(NC(=O)[C@H](Cc2ccccc2)Nc2cc(C)nc(NCC3CCCCC3)n2)cc1.O=C(O)C(F)(F)F | 9
37 | CS(=O)(=O)NCCCNCc1cccc(-c2csc(-c3nc4ccccc4[nH]3)c2)c1.O=C(O)C(F)(F)F | 23
38 | Cl.Fc1cc(CN2CCCC2)ccc1OCCCN1CCN(c2cccc(Cl)c2Cl)CC1 | 67
39 | c1ccc(CNc2nc(NCCc3c[nH]cn3)nc(NCc3cccc4ccccc34)n2)cc1 | 9
40 | CCNc1cc(C(=O)N[C@@H](Cc2ccccc2Cl)[C@H](O)CNC(C)CCCC(C)C)cc(N2CCCCS2(=O)=O)c1.Cl (stereo not given in full) | 12
41 | O=S(=O)(Nc1ccc(CCN2CCC(N3CCCCC3)CC2)cc1)c1cccc2cccnc12 | 14
42 | COc1ccc2nccc([C@@H](O)CN3CCC(NCc4ccc5sc(=O)[nH]c5c4)CC3)c2c1.O=C(O)C(=O)O | 1
43 | COc1ccccc1-c1nc2nc(N)nc(N)c2nc1-c1ccccc1OC | 27
44 | CN1CCC[C@H]1COc1ccc(CN2CC[C@H](NC(=O)c3ccc(Cl)c(Cl)c3)C2)cc1Cl.O=C(O)C(F)(F)F | 53
45 | O=c1c2ccccc2[nH]c2cc(Cl)ccc12 | 24
46 | CNC(=N)c1ccc(NC(=O)c2ccc(C(=O)Nc3ccc(C(=N)NC)cc3)cc2)cc1.Cl | 6
47 | N=C(N)NN=CC(=O)Nc1cccc(C(F)(F)F)c1.O=S(=O)(O)O | 21
48 | CN(C)c1ccc(CN2CCCC(CNC(=O)c3ccc(-c4cccc(C(F)(F)F)c4)s3)C2)cc1.O=C(O)C(F)(F)F (stereo not given) | 32
49 | CN(/N=C/C=C/c1ccc(Cl)cc1)c1nc(NCCc2ccc(O)cc2)nc(N2CCNCC2)n1 | 14
50 | Cl.O=S(=O)(Nc1ccc2nccc(N3CCNCC3)c2c1)c1ccc(-c2ccccc2)cc1 | 0

Row | Structure (SMILES) | Inhibition [%]
51 | O=C(Nc1cccc(Cl)c1)N[C@H]1CCN(Cc2ccc(OCCCN3CCCCC3)cc2)C1 | 15
52 | Cc1ccc(NC(=O)c2cc(Br)cc(N3CCC(N(C)C)CC3)c2)cc1F.O=C(O)C(F)(F)F | 23
53 | COc1cc(N)c(Cl)cc1C(=O)NC1CCC(NCC2CCCCC2)CC1.Cl (stereo not given) | 18
54 | Cc1cc2c(cc1C(F)(F)F)N(C(=O)Nc1cnc(OCCN(C)C)c(C(F)(F)F)c1)CC2 | 28
55 | CCOc1ccc2ccccc2c1CNCCCCCCNCc1c(OCC)ccc2ccccc12.CS(=O)(=O)O | 100
56 | N=C(N)NC(=O)Nc1cc(F)c(Cl)c(Br)c1 | 0
57 | CC(O)C1CCCCN1C(=O)c1cccc(-c2ccc(-c3nc4ccccc4[nH]3)s2)c1 (stereo not given) | 24
58 | CC(C)CNC(=O)CN1C(=O)C(c2ccccc2)(c2ccccc2)N=C1N | 15
59 | Fc1ccc2[nH]c(-c3ccc(-c4ccc(CN5CCC(CCN6CCCCC6)CC5)cc4)s3)nc2c1.O=C(O)C(F)(F)F | 96
60 | FC(F)(F)c1ccc2[nH]c(-c3ccc(-c4ccc(CNCCN5CCNCC5)cc4)s3)nc2c1.O=C(O)C(F)(F)F | 17
61 | Cc1cc(Nc2ccc(C)c(Cl)c2)n2nc(C(F)(F)F)nc2n1 | 2
62 | CCC(C)(C)c1ccc2nc(N)nc(N)c2c1C | 62
63 | CC(C)CC1c2[nH]c3ccccc3c2CCN1C(=O)CCc1ccccc1 (stereo not given) | 0
64 | CCNc1cc(C(=O)N[C@@H](Cc2ccccc2)[C@H](O)CNCCc2ccccc2)cc(N2CCCC2=O)c1.O=C(O)C(F)(F)F | 0
65 | COc1ccc(-c2c3c(=O)n(C)c(=O)n(C)c3c3nnc4ccccc4n23)cc1 | 0
66 | Cc1cc2ccc(-c3cccc(CN)c3)cc2nc1N.Cl | 0
67 | CN1CCN(CCCN(Cc2ccc(-c3cccc(CNCc4ccc5c(c4)OCO5)c3)cc2)C(=O)NCCc2ccccc2)CC1.O=C(O)C(F)(F)F | 36
68 | Cc1cc(C(=O)Nc2ccc3c(ccn3C3CCCN(Cc4ccc(C(F)(F)F)cc4F)CC3)c2)no1 (stereo not given) | 19
69 | CCCc1ccc(Nc2nc(C)cc(N(CC)CCCN3CCCCC3)n2)cc1.O=C(O)C(F)(F)F | 48
70 | COc1cccc(CCNCCCCCCNCCc2ccc(Cl)cc2)c1.Cl | 32
